# Measurements published in PubChem BioAssay (NCATS).
# Records with an inconclusive call do not appear. A call without a number means that no potency is given here. Active and inactive are the calls of the source. Unless noted, calls follow the shape of the dose curve; as a rule, active = well fitted curve in the direction sought with a large enough effect; inconclusive = small, poorly fitted or top-dose-only effect, or another doubt; inactive = no such curve, though single readings can be large; an effect the other way counts as inactive or inconclusive.
# Key:
# [1] = biological target: Aldehyde dehydrogenase, mitochondrial (Homo sapiens) (UniProt P05091); assay: qHTS for Inhibitors of the Aldehyde Dehydrogenase Family (ALDH2) Confirmatory screens (AID 2061303; active = well fitted inhibition curve with a large enough effect; title and protocol of this record describe different tests; also: nearly all actives have a fitted effect of over 45% in size; also: potency is read from the fitted curve at half-maximal effect); settings: ALDH inhibition qHTS; series mostly up to 45.4 µM
# [2] = qHTS for Inhibitors of the Aldehyde Dehydrogenase Family (ALDH1A2, ALDH1A3, ALDH2, ALDH3A1) (AID 2061307); settings: ALDH inhibition qHTS; series mostly up to 50.3 µM; also: nearly all actives have a fitted effect of over 50% in size; as to potency: test system not described further here; potency is read from the fitted curve at half-maximal effect
# [3] = biological target: Aldehyde dehydrogenase, mitochondrial (Homo sapiens) (UniProt P05091); assay: qHTS for Inhibitors of the Aldehyde Dehydrogenase Family (ALDH2) Primary screen (AID 2061308); settings: ALDH2 enzyme inhibition qHTS, 1536-well; series mostly up to 56 µM; also: nearly all actives have a fitted effect of over 55% in size; also: potency is read from the fitted curve at half-maximal effect
# [4] = biological target: Retinaldehyde dehydrogenase 3 (Homo sapiens) (UniProt P47895); assay: qHTS for Inhibitors of the Aldehyde Dehydrogenase Family (ALDH1A3) Confirmatory screens (AID 2061311); settings: ALDH inhibition qHTS; series mostly up to 46 µM; also: nearly all actives have a fitted effect of over 60% in size; also: potency is read from the fitted curve at half-maximal effect
# [5] = biological target: Retinal dehydrogenase 2 (Homo sapiens) (UniProt O94788); assay: qHTS for Inhibitors of the Aldehyde Dehydrogenase Family (ALDH1A2) Confirmation screens (AID 2061314); settings: ALDH1A2 enzyme inhibition qHTS confirmation; series mostly up to 45.9 µM; also: nearly all actives have a fitted effect of over 65% in size; also: potency is read from the fitted curve at half-maximal effect
# [6] = biological target: Retinaldehyde dehydrogenase 3 (Homo sapiens) (UniProt P47895); assay: qHTS for Inhibitors of the Aldehyde Dehydrogenase Family (ALDH1A3) Primary screen (AID 2061315); settings: ALDH inhibition qHTS; series mostly up to 56 µM
# [7] = biological target: Aldehyde dehydrogenase 1A1 (Homo sapiens) (UniProt P00352); assay: qHTS for Inhibitors of the Aldehyde Dehydrogenase Family (ALDH1A1) Confirmatory screens (AID 2061316); settings: ALDH inhibition qHTS; series mostly up to 47.3 µM; also: nearly all actives have a fitted effect of over 65% in size; also: potency is read from the fitted curve at half-maximal effect
SMILES,Potency [1],Potency [2],Potency [3],Potency [4],Potency [5],Potency [6],Potency [7]
CC(C)c1ccccc1-c1ncc(F)c(NC(C)(C)c2ccc(-c3cccnc3)cc2)n1,inactive,inactive,inactive,inactive,inactive,inactive,inactive
O=C(Nc1ccccc1)OCc1c(-c2ccccc2)no[n+]1[O-],inactive,11.3 µM (active),inactive,inactive,inactive,inactive,
O=C1c2ccccc2NC(c2ccc(-c3cccc([N+](=O)[O-])c3)o2)N1O (centres undefined),4.49 µM (active),2.25 µM (active),10 µM (active),4.49 µM (active),2.52 µM (active),inactive,3.18 µM (active)
O=C(O)c1ccc2c(c1)C(=O)N([C@]1(C(=O)O)C[C@H]1c1ccccc1)C2=O,inactive,inactive,inactive,inactive,inactive,inactive,
Cc1ccc(OCCn2c(CCNC(=O)c3cccc(Cl)c3)nc3ccccc32)cc1,inactive,inactive,inactive,inactive,inactive,inactive,
CC(C)(C)OC(=O)N1CCN(c2ccc(NCc3cnc(-c4ccc(C#N)cc4)o3)cc2)CC1,0.4 µM (active),0.252 µM (active),0.316 µM (active),inactive,inactive,inactive,inactive
COc1ccc(C=O)cc1COc1ccc(NC(C)=O)cc1,3.16 µM (active),0.318 µM (active),inactive,15.8 µM (active),3.18 µM (active),inactive,
O=C1CCCC2=C1C(c1cccnc1Cl)N=C(Nc1nc3ccccc3o1)N2 (centres undefined),inactive,inactive,inactive,inactive,22.5 µM (active),inactive,
CC(=O)Nc1sc2c(c1-c1cc3ccccc3[nH]1)CCNC2,inactive,inactive,inactive,inactive,28.3 µM (active),inactive,
COc1cccc(C2c3c(ncn(CCCN4CCOCC4)c3=N)Oc3ccc4ccccc4c32)c1 (centres undefined),inactive,inactive,inactive,inactive,inactive,inactive,inactive
O=C(O)c1ccc2c(c1)C(=O)N([C@H](Cc1ccc(F)cc1)C(=O)O)C2=O,inactive,inactive,inactive,inactive,inactive,inactive,inactive
NC(=O)C1CCN(c2ncc(-c3ccc(Cl)cc3)s2)CC1,inactive,12.7 µM (active),inactive,inactive,inactive,inactive,
Cc1cc(N2C(=O)c3ccccc3C2=O)n[nH]1,inactive,inactive,inactive,inactive,inactive,inactive,inactive
FC(F)(F)c1cc(N2CCN(C(=S)Nc3cc(Cl)ccn3)CC2)cc(C(F)(F)F)c1,inactive,inactive,inactive,inactive,inactive,inactive,22.5 µM (active)
c1cncc(CNc2ncnc3ccc(-c4ccoc4)cc23)c1,inactive,inactive,inactive,inactive,inactive,inactive,
CC(=O)Nc1sc2c(c1-c1cnn(C(C)=O)c1)CCNC2,inactive,inactive,inactive,inactive,inactive,inactive,
COc1ccc(C2=Nn3c(nnc3-c3cccc(OC)c3)SC2)cc1,inactive,12.7 µM (active),inactive,inactive,inactive,inactive,inactive
Cc1ccc(CNc2ccc(N3CCNCC3=O)cc2)cc1,inactive,inactive,inactive,14.2 µM (active),10.1 µM (active),inactive,
COc1ccc(C[C@H](N)C(=O)N[C@H]2[C@@H](O)[C@H](n3cnc4c(N(C)C)ncnc43)O[C@@H]2CO)cc1,inactive,inactive,inactive,inactive,inactive,inactive,inactive
CCc1nnc(-c2cnn(C)c2N)n1CCCn1ccnc1,inactive,inactive,inactive,inactive,inactive,inactive,inactive
CCCCC(=O)N1CCC(C(=O)Nc2ccc([S+](=O)([O-])Nc3nccs3)cc2)CC1,inactive,inactive,inactive,inactive,inactive,inactive,
Cn1nnnc1Sc1ncnc2scc(Br)c12,inactive,inactive,inactive,inactive,inactive,inactive,
O=C(Nc1ccc(F)c(C(F)(F)F)c1)Nc1nnc(C2CCCCC2)s1,inactive,inactive,8.91 µM (active),inactive,inactive,inactive,
Cc1cn([C@H]2C[C@H](N[S+](=O)([O-])Cc3ccc(Cl)cc3)[C@@H](CO)O2)c(=O)[nH]c1=O,inactive,inactive,inactive,inactive,inactive,inactive,
